{"source": "ChEMBL document CHEMBL3988442", "about": "“University of Dundee, Small-Polar-MMV Screening Library” (2021)", "note": "Screen size: about 48,000 compounds; about 13,000 (27%) showed an effect of 50% or more. The list shows a part of the results.", "data": [{"system": "Wolbachia pipientis", "assay": "Anti-Wolbachia Cell-Based Screen", "type": "functional", "set-up": "scale not given: in the data most compounds retested in dose-response had high values", "settings": "5 µM", "units": {"Percent Effect": "%"}, "values": [{"smiles": "Cc1nc(NC(=O)N(C)Cc2ccsc2)nn1C", "Percent Effect": 1.412}, {"smiles": "CNC(=O)[C@H]1C[C@@H]2CN(S(=O)(=O)c3ccc(C)cc3)C[C@@H]2N1C.O=C(O)C(F)(F)F", "Percent Effect": -6.65}, {"smiles": "Cc1nnsc1C(=O)NCc1cccnc1N(C)C", "Percent Effect": -2.409}, {"smiles": "COCCN1CCC2(CCN(C(=O)c3ccc(F)cc3)CC2)C1=O", "Percent Effect": 82.71}, {"smiles": "COCc1noc(CCNc2ncnc3c2CCNCC3)n1", "Percent Effect": 1.85}, {"smiles": "CC(C)[C@@H]1CN(Cc2cnc(C3CCCCC3)nc2)C[C@H]1N(C)C", "Percent Effect": -9.184}, {"smiles": "CC(C)CN1CCC2(C1)CN(S(=O)(=O)c1cn(C)cn1)C2.O=C(O)C(F)(F)F.O=C(O)C(F)(F)F", "Percent Effect": 81.89}, {"smiles": "CN(CCCNC(=O)c1ccccc1F)CC(F)(F)F", "Percent Effect": 0.1047}, {"smiles": "CC(=O)N[C@@H]1CN(C(=O)c2ccc[nH]2)C[C@H]1c1ccc(C)o1", "Percent Effect": -8.166}, {"smiles": "O=C(NC1CC2(CCN(CCO)CC2)c2ccccc21)c1ccncc1.O=C(O)C(F)(F)F.O=C(O)C(F)(F)F", "note": "(stereo not given)", "Percent Effect": -8.101}, {"smiles": "COc1ccc(N2CCN(C(=O)Cn3nc(C)c(C)c3C)C(C)C2)cc1", "note": "(stereo not given)", "Percent Effect": -0.23}, {"smiles": "CNS(=O)(=O)c1ccc(CN2CCN3CCNC(=O)C3C2)cc1", "note": "(stereo not given)", "Percent Effect": -0.7065}, {"smiles": "COC(=O)C(NC(=O)c1cc(F)cc(F)c1)c1cccnc1", "note": "(stereo not given)", "Percent Effect": 7.008}, {"smiles": "Cc1cc(C(F)(F)F)nc(CNC(=O)CCn2cccn2)n1", "Percent Effect": 103.4}, {"smiles": "CC(C)N(C)Cc1cn2c(n1)CN(C(=O)Cc1ccccc1)CC2.O=C(O)C(F)(F)F", "Percent Effect": 114}, {"smiles": "COCC(=O)N1CCc2nc(C(=O)Nc3cccnc3)sc2CC1", "Percent Effect": 1.921}, {"smiles": "COc1ccc(NC(=O)CN2CCCCC2C2OCCO2)cc1", "note": "(stereo not given)", "Percent Effect": 17.05}, {"smiles": "CC(C)NC(=O)N1CCOC2(CCCN(c3cccc(C#N)c3)C2)C1", "note": "(stereo not given)", "Percent Effect": -9.45}, {"smiles": "Cc1c[nH]c(CN2CCCCC2CCc2cccc(O)c2)c(C)c1=O", "note": "(stereo not given)", "Percent Effect": 11.94}, {"smiles": "Cc1occc1C(=O)N1CCC2(CCN(C(=O)c3cccnc3)C2)CC1.O=C(O)C(F)(F)F", "Percent Effect": 124.8}, {"smiles": "CCOC(=O)[C@]12CCCN(Cc3nccs3)C[C@H]1CN(C(C)=O)C2.O=C(O)C(F)(F)F", "Percent Effect": 10.79}, {"smiles": "COc1cccc(C2C3=C(COC3=O)Nc3[nH]nc(C)c32)c1OC", "note": "(stereo not given)", "Percent Effect": 3.331}, {"smiles": "CNC(=O)CCc1cc(C)nc(C2CCN(CC(=O)N(C)C)CC2)c1", "Percent Effect": 129.2}, {"smiles": "CCC(=O)NC1CCN(c2cccc(CC)c2)CC1", "Percent Effect": -2.51}, {"smiles": "Cl.Cl.OC(CN1CCN(Cc2cc(F)ccc2F)CC1)C1CC1", "note": "(stereo not given)", "Percent Effect": -0.1352}, {"smiles": "CCS(=O)(=O)N1Cc2nccn2CC(COc2cccnc2)C1", "note": "(stereo not given)", "Percent Effect": -25.66}, {"smiles": "O=C(O)C1(Cc2ccccc2Cl)CCN(c2ncccn2)CC1", "Percent Effect": 4.771}, {"smiles": "CS(=O)(=O)N1CCOCC2(CCN(c3cnccn3)CC2)C1", "Percent Effect": -8.044}, {"smiles": "CC1c2cc(F)ccc2CCN1CCCS(=O)(=O)C(C)C", "note": "(stereo not given)", "Percent Effect": -15.92}, {"smiles": "O=C1C(Sc2nc(=O)ccn2C2CC2)CCN1c1ccccc1F", "note": "(stereo not given)", "Percent Effect": -10.52}, {"smiles": "CCC(CC)c1cc(CNC(=O)N2CCOC(C)C2)on1", "note": "(stereo not given)", "Percent Effect": 0.178}, {"smiles": "CCN(CC)C(=O)c1ccc(CNc2cncc(-n3cccn3)n2)cc1", "Percent Effect": 118.2}, {"smiles": "N#Cc1c(N2CCN(CC3CCOC3)CC2)nc2ccccn12", "note": "(stereo not given)", "Percent Effect": -4.336}, {"smiles": "CSc1ccc(S(=O)(=O)N2CCCCC2CCNC(C)=O)cc1", "note": "(stereo not given)", "Percent Effect": -2.003}, {"smiles": "O=C(Cn1ccc2ncccc2c1=O)N1CCCCC1", "Percent Effect": -19.73}]}]}
